Source: PubChem BioAssay AID652106 (National Center for Advancing Translational Sciences (NCATS), 2013)
Hit rate of the full screen: of about 370,000 compounds, about 500 (0.14%) were called active. Roughly 2% stayed inconclusive and do not appear here. For the sample, actives were picked, then their nearest neighbours and some compounds at random. A number with no mark means an inactive call. The call rests on the fitted dose curve; in most records, active means well fitted activation curve with a large enough effect; inconclusive means small, poorly fitted or top-dose-only effect; inactive means no such curve, though single readings can be large or run the other way.

Assay: qHTS of alpha-syn Inhibitors; further: nearly all actives have a fitted effect of over 65% in size; on growth rescue (activation): % of control where 0% means no effect
Settings: Yeast expressing alpha-synuclein, BacTiter-Glo, 24 h; Potency: growth rescue; series mostly up to 46.1 µM; growth rescue (activation): at the top concentration
In short: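 Screening used galactose-induced yeast with toxic alpha-synuclein levels, exposed to compound for 24 hr at 30 deg C. Cell growth, read with BacTiter-Glo luminescence, gave the measured signal.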
Potency means the concentration at half of the fitted maximal effect.

SMILES | growth rescue (activation) [%] | Potency
C=C1C=C(C(F)F)n2ncc(C(=O)NCCc3ccccc3OC)c2N1 | 1.42 | –
COc1ccc(S(=O)(=O)Nc2cccc3cccnc23)c(N)c1 | – | 22.4 µM (active)
CN(Cc1ccccc1)c1ccc(/C=C/c2ccnc3ccccc23)cc1 | -32.3 | –
CN(C)Cc1cn(-c2ccccc2)nc1-c1ccccc1 | 2 | –
CC(C)(C)C1CCC(NC(=O)c2cnn3c2NC(=C2CC2)C=C3C(F)F)CC1 (stereo unspecified) | -57.4 | –
CCOc1ccccc1CNC(=O)Nc1cn(CC(C)C)c(=O)c2ccccc12 | 7.95 | –
CNCCCOc1cc2nc(N3CCCN(C)CC3)nc(NC3CCN(C)CC3)c2cc1OC | 9.23 | –
O=[N+]([O-])c1cc2ccccc2nc1-c1ccccc1 | 6.61 | –
COc1ccc(OC)c(NC(=O)COC(=O)Cc2ccsc2)c1 | 8.95 | –
Cc1cccc(-n2ccnc2SCC(=O)Nc2cc(C(F)(F)F)ccc2Cl)c1 | 0.0737 | –
C/C=C/NNC(=O)Cc1ccc(OC)cc1 | 0.567 | –
COC(=O)C1=C(C(=O)OC)[C@@H]2N(Cc3ccccc3)c3ccccc3[C@@]23C[C@@H](C(=O)OC)N(S(=O)(=O)c2ccc(C(F)(F)F)cc2)C3=N1 | 1.17 | –
CCN1CCN(c2nc(Nc3cc(OC)ccc3OC)nc(Nc3cc(OC)ccc3OC)n2)CC1 | 2.29 | –
CCOC(=O)C(=Cc1ccccc1)C(=O)c1ccccc1 | – | 14.1 µM (active)
CC(=O)/C(C)=N/O | -8.5 | –
COc1ccc(CCn2c3c(c(=O)[nH]c2=S)CN(C(C)C)CN3)cc1OC | -0.0407 | –
O=C(Oc1ccc([N+](=O)[O-])cc1)c1ccc2ccccc2n1 | -0.0122 | –
COc1ccc(N2C(=O)CS(=O)(=O)C23C(=O)N(Cc2ccc(C)cc2)c2ccccc23)cc1Cl (stereo unspecified) | 4.45 | –
CCOC(=O)c1ccc(NC2=CC(c3ccc(OCC)cc3)N(c3ccc(C(=O)OCC)cc3)C2=O)cc1 (stereo unspecified) | 5.01 | –
CC1=C(C(=O)Nc2ccccc2Cl)C(c2cccs2)n2ncnc2N1 (stereo unspecified) | -2.14 | –
Cc1ccc(-c2nnc3ccc(SCC(N)=O)nn23)cc1 | -0.723 | –
